Here are results for 37 molecules from PubChem BioAssay (NCATS).

Records with an inconclusive call do not appear. A number with no mark means an inactive call. Active and inactive are the calls of the source. Calls follow the shape of the dose curve; as a rule, active = well fitted inhibition curve with a large enough effect; inconclusive = small, poorly fitted or top-dose-only effect; inactive = flat fitted curve, though single readings scatter.
% is scaled to controls: 0 for no effect and ±100 for the full control effect; potency is read from the fitted curve at half-maximal effect.

Voltage-gated inwardly rectifying potassium channel KCNH2 (Homo sapiens), sequence (Q12809 whole entry, looked up): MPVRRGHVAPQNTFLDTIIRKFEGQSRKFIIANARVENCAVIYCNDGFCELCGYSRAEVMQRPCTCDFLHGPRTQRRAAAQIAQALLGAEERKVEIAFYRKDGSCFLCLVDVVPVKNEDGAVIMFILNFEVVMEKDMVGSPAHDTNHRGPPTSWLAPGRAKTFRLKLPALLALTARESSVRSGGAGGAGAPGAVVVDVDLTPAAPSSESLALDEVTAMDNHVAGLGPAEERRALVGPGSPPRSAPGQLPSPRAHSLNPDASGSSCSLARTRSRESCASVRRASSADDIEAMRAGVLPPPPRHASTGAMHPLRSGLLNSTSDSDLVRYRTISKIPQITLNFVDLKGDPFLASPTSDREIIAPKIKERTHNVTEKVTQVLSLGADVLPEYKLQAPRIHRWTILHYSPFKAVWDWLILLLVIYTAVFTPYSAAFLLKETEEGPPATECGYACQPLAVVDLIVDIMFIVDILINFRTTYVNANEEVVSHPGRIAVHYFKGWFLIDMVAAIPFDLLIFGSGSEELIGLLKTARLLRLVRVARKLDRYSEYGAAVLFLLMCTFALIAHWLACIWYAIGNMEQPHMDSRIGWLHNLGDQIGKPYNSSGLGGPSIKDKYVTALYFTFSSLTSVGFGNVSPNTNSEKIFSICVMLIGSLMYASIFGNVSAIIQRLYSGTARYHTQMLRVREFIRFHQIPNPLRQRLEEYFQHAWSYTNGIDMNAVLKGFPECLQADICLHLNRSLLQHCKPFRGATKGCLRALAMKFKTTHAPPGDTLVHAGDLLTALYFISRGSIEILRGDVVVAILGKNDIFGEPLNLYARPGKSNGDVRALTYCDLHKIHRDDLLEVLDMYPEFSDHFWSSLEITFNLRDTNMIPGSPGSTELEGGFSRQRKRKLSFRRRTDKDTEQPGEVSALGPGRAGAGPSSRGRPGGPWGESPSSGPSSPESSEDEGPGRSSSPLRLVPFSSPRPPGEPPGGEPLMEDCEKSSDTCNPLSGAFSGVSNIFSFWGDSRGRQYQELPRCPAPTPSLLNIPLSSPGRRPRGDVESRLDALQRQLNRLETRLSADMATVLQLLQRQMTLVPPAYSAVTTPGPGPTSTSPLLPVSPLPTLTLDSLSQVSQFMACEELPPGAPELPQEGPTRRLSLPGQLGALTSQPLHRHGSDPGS

In this experiment the target is Voltage-gated inwardly rectifying potassium channel KCNH2 (Homo sapiens) (UniProt Q12809). Description: qHTS Assay for Small Molecule Inhibitors of the Human hERG Channel Activity (AID 588834).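 Also: lower thallium flux fluorescence means stronger hERG block; nearly all actives have a fitted effect of over 50% in size.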 As to activity change, negative = inhibition: top concentration of the series differs between compounds. Particulars: U2OS BacMam hERG, FluxOR thallium flux fluorescence; series mostly up to 46.1 µM; activity change, negative = inhibition: at the top concentration. In short, it runs like this:
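Cells were infected with hERG-BacMam virus for 4 hrs at room temperature, grown overnight, then seeded at 2000/well. After dye loading and roughly 10 min compound treatment, thallium influx was triggered and fluorescence recorded.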
For orientation: Quantitative high-throughput screening tests each substance at several concentrations.
With `CCC(N)Cc1c[nH]c2ccccc12` (configuration not stated), the “activity change, negative = inhibition” value was 1.52%.

`CC[N+](C)(CC)CCOC(=O)C(O)(c1ccccc1)c1ccccc1`: the “activity change, negative = inhibition” value is 1.71%.

In the case of `O=C(NC(=O)c1c(F)cccc1F)Nc1ccc(Cl)c(Oc2ncc(C(F)(F)F)cc2Cl)c1`, the “activity change, negative = inhibition” value is 1.04%.

Take `C[N+]1(C)CCCCC1COC(=O)C(O)(c1ccccc1)c1ccccc1` (configuration not stated): the “activity change, negative = inhibition” value is -1.79%.

On to `Clc1ccc(C2(Cn3cncn3)OCCO2)c(Cl)c1`, for which the “activity change, negative = inhibition” value is 21.3%.

`C=CCN1CC[C@]23c4c5ccc(O)c4O[C@H]2[C@@H](O)C=C[C@H]3[C@H]1C5`: the “activity change, negative = inhibition” value was 21.9%.

`FC(F)OC(F)(F)C(F)Cl` (configuration not stated): the “activity change, negative = inhibition” value is -9.7%.

Regarding `O=P(O)(O)C(Cl)(Cl)P(=O)(O)O`, the “activity change, negative = inhibition” value is 5%.

With `CCCCCCCCCC(=O)O[C@H]1CC[C@H]2[C@@H]3CCC4=CC(=O)CC[C@]4(C)[C@H]3CC[C@]12C`, the “activity change, negative = inhibition” value was -1.15%.

As to `C#CC(C)(O)CC` (configuration not stated), the “activity change, negative = inhibition” value was 10.4%.

For `CC(=O)O[C@H]1CC[C@H]2[C@@H]3CCC4=CC(=O)CCC4=C3C=C[C@]12C`, the “activity change, negative = inhibition” value was 11%.

Take `CN1C2CCC1CC(OC(c1ccccc1)c1ccc(Cl)cc1)C2` (configuration not stated): the Potency was 0.501 µM (active).

With `CCC1(c2ccccc2)C(=O)NC(=O)N(C(=O)c2ccccc2)C1=O` (configuration not stated), the “activity change, negative = inhibition” value is 7.24%.

Consider `CNC(C)C(O)c1ccc(O)cc1` (configuration not stated), for which the Potency result was “inactive”.

On to `CC1CCC(C(C)C)C(OC(=O)c2ccccc2N)C1` (configuration not stated), for which the “activity change, negative = inhibition” value was -9.37%.

`O=C1CN(O)C(c2ccccc2)=c2cc(Cl)ccc2=N1`: the “activity change, negative = inhibition” value was 10.4%.

As for `CCON=O`, the “activity change, negative = inhibition” value is 12.1%.

As for `CN1CCCC(=C(c2cccs2)c2cccs2)C1`, the Potency is 8.91 µM (active).

Turning to `CCC(=O)O[C@@](Cc1ccccc1)(c1ccccc1)[C@@H](C)CN(C)C`, the “activity change, negative = inhibition” value was 1.62% [at 20.6 µM].

Turning to `CCC(C)(S(=O)(=O)CC)S(=O)(=O)CC`, the “activity change, negative = inhibition” value was 12.9%.

Take `O=c1[nH]cc(N(CCCl)CCCl)c(=O)[nH]1`: the “activity change, negative = inhibition” value is 11.7%.

Turning to `O=C1CC[C@@]2(O)C3Cc4ccc(O)c5c4C2(CCN3CC2CC2)[C@H]1O5` (some centres not stated), the Potency is 11.2 µM (active).

Consider `OC(c1ccccc1)(c1ccccc1)C1CN2CCC1CC2` (configuration not stated), for which the Potency is 3.55 µM (active).

Regarding `O=S(=O)(O)c1cc(O)ccc1O`, the “activity change, negative = inhibition” value was 3.89% [at 20.6 µM].

Take `C[C@@H](Cc1ccccc1)NCCC(c1ccccc1)c1ccccc1`: the Potency was 0.631 µM (active).

Turning to `COc1ccc(OC)c(C(O)C(C)N)c1` (configuration not stated), the “activity change, negative = inhibition” value is 5.62%.

For `Cn1sc(Cl)cc1=O`, the “activity change, negative = inhibition” value is 6.44%.

As for `CCCCNCC(O)c1ccc(O)cc1` (configuration not stated), the “activity change, negative = inhibition” value is 4.49%.

On to `CCC1C(C)=NN=C(c2ccc(OC)c(OC)c2)c2cc(OC)c(OC)cc21` (configuration not stated), for which the “activity change, negative = inhibition” value was 11.4%.

With `CCC1(CC)C(=O)NC(=O)N(C)C1=O`, the “activity change, negative = inhibition” value was 8.79%.

`O=C1CN=C(c2ccccc2)c2cc(Cl)ccc2N1CC1CC1`: the “activity change, negative = inhibition” value was -16.9%.

With `CC(C)(O)C1C2OC(=O)C1C1(O)CC3OC34C(=O)OC2C14C` (configuration not stated), the “activity change, negative = inhibition” value was 1.48%.

Turning to `CN1[C@@H]2CC[C@H]1CC(OC1c3ccccc3CCc3ccccc31)C2` (some centres not stated), the Potency is 8.91 µM (active).

Take `CNC(=O)Oc1ccccc1C(=O)Nc1ccccc1`: the “activity change, negative = inhibition” value was -5.41%.

With `C=CCC1(C(C)CCC)C(=O)N=C(S)NC1=O` (configuration not stated), the “activity change, negative = inhibition” value is -5.95%.

On to `O=C(OCCN1CCCCC1)C(O)(c1ccccc1)c1ccccc1`, for which the Potency is 11.2 µM (active).

On to `CCCC(C)C1(CC)C(=O)NC(=O)NC1=O` (configuration not stated), for which the “activity change, negative = inhibition” value was 3.04%.
